# WRN helicase inh = qHTS for Inhibitors of WRN Helicase; WRN helicase unwinding, fluorescent forked duplex, kinetic; 360,000 tested, 0.46% active; Potency, µM (top dose mostly 114 µM), for inactives: at the top dose activity change, negative = inhibition, usual class: inhibitors; Bifunctional 3'-5' exonuclease/ATP-dependent helicase WRN (Homo sapiens), Q14191; AID 651768, 2012; also: potency is read from the fitted curve at half-maximal effect; % is scaled to controls: 0 for no effect and ±100 for the full control effect; nearly all actives have a fitted effect of over 55% in size
#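 Fluorescence dequenching readout, ex 525 nm/em 598 nm, kinetic mode: forked duplex DNA (100 nM final) with adjacent fluorophore and quencher unwound by WRN (20 nM final) with 2 mM ATP. Compound preincubation 15 min, room temperature.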
# Pol iota inh = qHTS for Inhibitors of Polymerase Iota; Potency, µM (highest dose often 115 µM), inactives show top-dose activity, negative = inhibition, hits mostly inhibitors; AID 588590, 2011; Pol iota fluorescent replication assay, 10 min; 390,000 tested, 1% active; DNA polymerase iota (Homo sapiens), Q9UNA4; also: potency is read from the fitted curve at half-maximal effect
#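 Fluorescent replication assay read twice, at 0 min and 10 min after adding 50 nM (final) substrate. Enzyme (10 nM) and compounds were first incubated 15 min at room temperature; enzyme-free buffer wells were negative controls.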
# Pol kappa inh = qHTS for Inhibitors of Polymerase Kappa | DNA polymerase kappa (Homo sapiens), Q9UBT6 | purified Pol kappa, fluorescent DNA synthesis assay, 10 min | Potency, µM (highest dose often 107 µM), inactives show at the highest dose activity, negative = inhibition, actives largely listed as inhibitors | 400,000 tested, 0.53% active; also: potency is read from the fitted curve at half-maximal effect; % is scaled to controls: 0 for no effect and ±100 for the full control effect
# Target sequence (Q9UBT6 whole entry, looked up): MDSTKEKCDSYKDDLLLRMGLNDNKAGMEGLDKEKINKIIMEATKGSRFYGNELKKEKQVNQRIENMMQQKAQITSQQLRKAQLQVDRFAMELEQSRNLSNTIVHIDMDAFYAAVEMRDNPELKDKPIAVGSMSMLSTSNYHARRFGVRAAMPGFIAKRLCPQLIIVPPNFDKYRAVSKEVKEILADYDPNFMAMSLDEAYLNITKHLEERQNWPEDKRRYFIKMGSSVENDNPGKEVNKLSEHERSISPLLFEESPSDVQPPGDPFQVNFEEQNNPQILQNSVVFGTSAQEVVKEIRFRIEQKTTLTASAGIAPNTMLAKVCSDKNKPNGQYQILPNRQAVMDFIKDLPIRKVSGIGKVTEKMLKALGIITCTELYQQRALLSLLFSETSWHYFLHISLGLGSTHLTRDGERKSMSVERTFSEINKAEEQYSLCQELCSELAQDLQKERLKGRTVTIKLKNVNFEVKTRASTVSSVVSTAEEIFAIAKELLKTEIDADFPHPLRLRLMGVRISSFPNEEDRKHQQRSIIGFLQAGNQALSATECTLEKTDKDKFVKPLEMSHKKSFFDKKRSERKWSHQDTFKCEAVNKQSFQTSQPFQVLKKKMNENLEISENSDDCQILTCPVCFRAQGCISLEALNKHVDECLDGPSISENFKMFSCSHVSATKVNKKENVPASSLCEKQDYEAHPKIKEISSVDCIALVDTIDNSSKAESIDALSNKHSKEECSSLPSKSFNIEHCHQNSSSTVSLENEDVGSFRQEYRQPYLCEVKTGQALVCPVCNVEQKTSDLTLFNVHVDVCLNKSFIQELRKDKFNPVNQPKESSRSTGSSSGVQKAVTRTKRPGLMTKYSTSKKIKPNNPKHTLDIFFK
#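 First, compounds were pin-transferred onto 10 nM Pol kappa. After 15 min at room temperature, substrate was added to 50 nM final. Fluorescence was then measured kinetically at 0 and 10 min.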
# Pol eta inh = qHTS for Inhibitors of Polymerase Eta; DNA polymerase eta (Homo sapiens), Q9Y253; recombinant Pol eta, fluorescent DNA replication assay; Potency, µM (titrated, usually from 114 µM), for the others: at the top dose activity change, negative = inhibition, usual class: inhibitors; 390,000 tested, 1.2% active; AID 588591, 2011; also: potency is read from the fitted curve at half-maximal effect; % is scaled to controls: 0 for no effect and ±100 for the full control effect
#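 Pol eta at 10 nM preincubated with compounds 15 min at room temperature; reaction started with fluorescent substrate (50 nM final) and read kinetically at 0 and 10 min.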
# Pol beta inh = qHTS Assay for Inhibitors of DNA Polymerase Beta | Pol beta primer extension/strand displacement, fluorescence kinetic | Potency, µM (series often up to 114 µM), for the others: top-dose activity change, negative = inhibition, usual class: inhibitors | 340,000 tested, 1.3% active | AID 485314, 2010; also: potency is read from the fitted curve at half-maximal effect; % is scaled to controls: 0 for no effect and ±100 for the full control effect
#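 10 nM enzyme + cpd, 15 min RT; start with substrate 50 nM final; read 0 min and after 10 min RT. Corrected, normalized data; 4-parameter Hill curve fit.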
# PI5P4Ka inh = qHTS for Inhibitors of phosphatidylinositol 5-phosphate 4-kinase (PI5P4K); Phosphatidylinositol 5-phosphate 4-kinase type-2 alpha (Homo sapiens), P48426; PI5P4Kalpha enzyme, ADP-Glo luminescence, 60 min; hits give low values; 330,000 tested, 1.2% active; max response, %; active = max response of -50% or lower; inconclusive = between -30% and -50%; inactive = -30% or higher; also: value at the top dose of about 77 µM; % is scaled to controls: 0 for no effect and ±100 for the full control effect
#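 Compounds were pin-transferred onto PI5P4Kalpha and substrate in HEPES pH 7.4 buffer with EGTA, CHAPS and 5% DMSO. ATP (5 microM final) started the reaction, which ran 60 minutes at room temperature before ADP-Glo detection.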
# * = called active by the depositor; u = inconclusive; x = no result shown; [ ] = dose if it differs, or a comment. Rows were chosen to be rich in hits. Some 2.8% of all compounds tested hit in one or more screens of this group. Unless noted, calls follow the shape of the dose curve; as a rule, active = well fitted curve in the direction sought with a large enough effect; inconclusive = small, poorly fitted or top-dose-only effect, or another doubt; inactive = no such curve, though single readings can be large; an effect the other way counts as inactive or inconclusive.
SMILES,WRN helicase inh,Pol iota inh,Pol kappa inh,Pol eta inh,Pol beta inh,PI5P4Ka inh
CCOc1cc(/C=N/Nc2cccc(C(=O)O)c2)ccc1OC(=O)c1ccccc1,-20.3%,-11.8%,-14.1%,-20.7%,u,4.6
CCN(CC)c1ccc(C=C2C(=O)OC3(CCCC3)OC2=O)cc1,50.1µM*,-3.7%,-8.9%,0.7%,-1.3%,-6.6
Cc1ccc(C(C[N+](=O)[O-])Sc2ccc(N)cc2)cc1 (stereo unspecified),44.7µM*,59.3%,-2.7%,-21.0%,-2.1%,0.4
Cc1ccc(OCc2nn3c(-c4n[nH]c5c4CCC5)nnc3s2)cc1,x,x,x,x,14.1µM*,x
O=C(O)C(S)C(S)C(=O)O (stereo unspecified),-29.5%,u,u,u,x,-55.3*
C/C=C\C=C\C(=O)Nc1cccc(C2=NOC3(C2)C[C@H](C(N)=O)N(C(=O)c2ccccc2C(=O)c2ccccc2)C3)c1 (stereo partly specified),-0.7%,14.1%,5.9%,-19.7%,-28.2%,-51.7*
Cc1ccc(CNC(=O)c2cccc3c2C(=O)c2ccc(N4CCCCC4)cc2S3(=O)=O)cc1,50.1µM*,u,-17.0%,-20.1%,x,-0.1
CNc1ccc(C=C2C=CC=C2)cc1,x,5.01µM*,u,x,x,x
CC(=O)Nc1ccc(S(=O)(=O)N2CCSC2c2ccco2)cc1 (stereo unspecified),1.3%,111.2%,-6.0%,-9.3%,0.6%,-1.4
CC(Cc1n[nH]c(=S)o1)c1ccccc1 (stereo unspecified),3.0%,8.4%,-2.2%,-14.3%,1.8%,-21.5
C=CCn1c(C)cc(C(=O)COC(=O)CCc2cc(OC)c(OC)c(OC)c2)c1C,-7.6%,8.5%,-1.1%,-6.0%,x,7.3
O=C(CN1C(=O)c2ccccc2S1(=O)=O)Nc1ccc([N+](=O)[O-])cc1,4.7%,0.4%,-9.1%,-16.4%,x,3.3
COc1ccccc1-n1nnnc1SCC(=O)NCC1CCCO1 (stereo unspecified),8.6%,-7.9%,5.0%,-12.4%,x,0.8
O=C(CSc1ccc(-c2ccco2)nn1)NCc1ccc(F)cc1,-15.0%,-10.3%,-14.2%,-3.0%,-29.6%,-27.3
COc1ccc([N+](=O)[O-])cc1N(CC1CO1)S(=O)(=O)c1ccc(C)cc1 (stereo unspecified),-0.3%,10.2%,-7.1%,-19.5%,1.3%,-4.1
CCCCc1ccc(NC(=O)CSc2nc3ccccc3nc2N2CCOCC2)cc1,x,-9.3%,-7.2%,u,0.8%,x
Cc1ccc(NC(=O)CN(C)C(=O)c2cccc(S(=O)(=O)NCc3ccco3)c2)cc1,-19.6%,56.2µM*,u,u,x,u
COc1ccc(CCC(=O)NCCc2csc(-c3cccc(F)c3)n2)cc1,x,22.2%,-5.0%[60.1 µM],-21.6%,10.9%,x
CC1(C)CC(=O)C2=C(C1)NC(SCC(=O)Nc1ccccc1)=C(C#N)C21CCCCC1,-8.2%[57.1 µM],9.3%,-1.5%,-14.1%,u,-11.5
O=C(/C=C/c1ccco1)NC(=S)Nc1cccc(-c2nc3ccccc3s2)c1,-25.3%,u,-23.1%,u,x,-21.3
CCCNC(=S)N1CCN(C(c2ccccc2)c2ccccc2)CC1,-6.8%,-8.6%,-10.9%,u,56.2µM*,0.5
Cc1cn2c(=O)c(S(=O)(=O)NCc3ccc(F)cc3)c(C)nc2s1,x,16.8%,2.6%,-8.7%,1.2%,x
CCSc1nnc(NC(=O)C2Cc3ccccc3CN2C(=O)c2ccco2)s1 (stereo unspecified),u,u,u,28.2µM*,22.4µM*,-51.6*
Cc1ccc(C(=O)CSc2nnc(-c3ccco3)n2Cc2ccccc2)cc1,u,u,-11.0%,-9.2%,-11.0%,-50.7*
O=C(Nc1cccc(C(F)(F)F)c1)c1cc2ncc(Br)cn2n1,-4.9%,u,-12.8%,-5.7%,-21.8%,x
SMILES,WRN helicase inh,Pol iota inh,Pol kappa inh,Pol eta inh,Pol beta inh,PI5P4Ka inh
Cc1ccc(S(=O)(=O)N2[C@@H](c3ccc(Cl)cc3)C(C(=O)O)=CC[C@H]2c2cccc(Cl)c2)cc1,5.6%,4.1%,-1.6%,-16.1%,x,1.8
CN(C)CCCNc1cc(O)c2ncccc2c1,x,6.31µM*,-12.9%,-5.2%,x,x
Cc1cc(=O)c2c(O)c3c(O)cc(O)c4c5c(O)cc(O)c6c(O)c7c(=O)cc(C)c8c1c2c(c34)c(c65)c78,x,x,10µM*,x,x,x
C=CCn1c(SCC(=O)Nc2nnc(C)s2)nnc1C1CC1,-7.0%,u,-33.0%,u,25.1µM*,2.8
CCOC(=O)C1=C(C)N(CCCCCC(=O)O)C(=O)NC1c1ccccc1OS(=O)(=O)c1ccc(C)cc1 (stereo unspecified),-2.6%,u,12.4%,3.9%,x,-14.4
COc1ccc(NC(=O)CSc2ccc(-c3cccs3)nn2)cc1,x,89.1µM*,-3.7%,-11.8%,-0.2%,x
C/C=C\C=C/C(=O)Nc1cccc(C2=NOC3(C2)C[C@@H](C(N)=O)N(C(=O)c2ccccc2)C3)c1 (stereo partly specified),x,x,x,x,-0.2%,x
ONCc1ccccc1,x,x,8.5%[60.1 µM],x,x,x
CC(=O)Nc1cccc(NC(=O)CSc2ccc(-c3ccco3)nn2)c1,-23.5%,22.4µM*,u,17.8µM*,25.1µM*,u
Oc1ccc2ccccc2c1N=Nc1ccc(F)cc1,-14.0%,-27.5%,-13.9%,-14.9%,-10.1%,0.2
Cc1cccc(OCC(=O)NC(=S)NNC(=O)c2ccncc2)c1,u,114.7%,-8.4%,1.6%,8.1%,-73.2*
O=C(N/N=C/c1cccnc1)c1cc2c(ccc3ccccc32)o1,-25.8%,u,-41.0%,u,11.2µM*,-8.3
COc1cc(/C=C2\C(=N)N3N=C(S(C)(=O)=O)SC3=NC2=O)ccc1OC(=O)c1ccco1,-20.1%,20µM*,-40.7%,22.4µM*,-12.5%,u
CCc1c(C)c2ccc(OC(C)C(=O)NC(Cc3c[nH]c4ccc(O)cc34)C(=O)O)c(C)c2oc1=O (stereo unspecified),-4.8%,u,-19.8%,50.1µM*,36.1%,-4.2
CCc1nn2c(N)c(/C=C3\C=Nc4ccccc43)c(=O)nc2s1,-18.6%,19.9%,-21.2%,2.8%,-2.7%,0.0
Nc1nc(=S)ss1,-31.2%,28.2µM*,-11.6%,-2.1%,x,-16.7
CCOc1ccccc1NC(=O)C(C)n1nnc2sc3c(c2c1=O)CCCC3 (stereo unspecified),x,14.1%,-2.4%,x,u,x
CCN(CC)c1ccc(-c2nnc(SCC(=O)NCc3ccco3)n2C)cc1,x,-2.9%,4.7%,x,x,x
Cc1cc(C)c(NC(=O)CSc2nnnn2-c2cccnc2)c(C)c1,-2.2%,11.2%,-14.6%,-4.9%,13.5%,-0.8
O=C(Cc1cccs1)Nc1ccc(F)cc1F,-8.0%,-22.1%,-37.7%,79.4µM*,-9.3%,u
[S-]c1nnc(-c2ccc(Br)cc2)n1-c1ccccc1.[Zn+2],3.3%,2.82µM*,-1.1%,5.6%,0.0%,-5.1

# Bioassay records as filed in PubChem BioAssay.
